Values joined by “and” are separate entries in the source; they are usually repeats but may differ in a detail not shown here. Identical values can stand only once. Among all 5,500 compounds or so, about 2,000 (36%) were called active. Another 18% or so got no clear call; they are omitted. Cut-off read from the data, not from the text of the source: active = normalized growth mostly below about 0.91 (no sharp cut-off); inconclusive = no clear call, values can overlap the other calls; inactive = mostly above about 0.92. The list shows a part of the results.
Test: chemical genetic growth profiling, strain panel (AID 1159580);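 note: tested at 20 µM; growth read once vehicle control cultures reached saturation at 30 °C; 1 = growth at the plate median or of vehicle wells; lower values mean less growth of the strain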
Conditions: S. cerevisiae deletion strains, growth OD

Measured: normalized growth

CC(=O)O[C@@H]1CC2C(C)(CC[C@H](O)C2(C)C)C2CC[C@]3(C)C(=CC(=O)O[C@H]3c3ccoc3)C21C (stereo not given in full)
inactive: locus YAL013W, strain DEP1, stronger effect = lower value 0.999 | locus YAL021C, strain ccr4, stronger effect = lower value 0.995 | locus YAL026C, strain drs2, stronger effect = lower value 1 | locus YAL030W, strain snc1, stronger effect = lower value 0.998 | locus YBL061C, strain skt5, stronger effect = lower value 1.02 | locus YBR009C, strain hhf1, stronger effect = lower value 1.02 | locus YBR021W, strain FUR4, stronger effect = lower value 0.868 | locus YBR023C, strain chs3, stronger effect = lower value 1 | locus YBR171W, strain sec66, stronger effect = lower value 1 | locus YBR229C, strain ROT2, stronger effect = lower value 1 | locus YBR231C, strain swc5, stronger effect = lower value 1 | locus YBR279W, strain paf1, stronger effect = lower value 1 | locus YCL011C, strain gbp2, stronger effect = lower value 0.995 | locus YCL016C, strain dcc1, stronger effect = lower value 1 | locus YCL029C, strain bik1, stronger effect = lower value 0.999 | locus YCL061C, strain MRC1, stronger effect = lower value 0.999 | locus YCL069W, strain vba3, stronger effect = lower value 1.02 | locus YCR088W, strain abp1, stronger effect = lower value 1 | locus YDL005C, strain med2, stronger effect = lower value 0.986 | locus YDL035C, strain GPR1, stronger effect = lower value 1.02 | locus YDL040C, strain nat1, stronger effect = lower value 1 | locus YDL074C, strain BRE1, stronger effect = lower value 1.02 | locus YDL101C, strain DUN1, stronger effect = lower value 1 | locus YDL134C, strain PPH21, stronger effect = lower value 0.984 | locus YDL185W, strain tfp1, stronger effect = lower value 1 | locus YDL192W, strain arf1, stronger effect = lower value 1 | locus YDR001C, strain nth1, stronger effect = lower value 1 | locus YDR069C, strain doa4, stronger effect = lower value 1.02 | locus YDR101C, strain arx1, stronger effect = lower value 0.994 | locus YDR137W, strain rgp1, stronger effect = lower value 0.988 | locus YDR150W, strain NUM1, stronger effect = lower value 1.01 | locus YDR159W, strain sac3, stronger effect = lower value 1.01 | locus YDR162C, strain NBP2, stronger effect = lower value 1 | locus YDR195W, strain ref2 0.992 | locus YDR297W, strain sur2, stronger effect = lower value 1 | locus YDR318W, strain mcm21, stronger effect = lower value 0.993 | locus YDR334W, strain swr1, stronger effect = lower value 1 | locus YDR335W, strain msn5, stronger effect = lower value 1.02 | locus YDR388W, stronger effect = lower value 0.996 | locus YDR392W, strain spt3, stronger effect = lower value 0.952 | locus YDR502C, strain sam2, stronger effect = lower value 0.975 | locus YEL003W, strain gim4, stronger effect = lower value 1.02 | locus YEL037C, strain rad23, stronger effect = lower value 1.01 | locus YEL061C, strain CIN8 (second series), stronger effect = lower value 1.01 | locus YEL061C, strain CIN8, stronger effect = lower value 1 | locus YER015W, strain faa2, stronger effect = lower value 1 | locus YER016W, strain bim1, stronger effect = lower value 0.99 | locus YER110C, stronger effect = lower value 0.987 | locus YER111C, strain swi4, stronger effect = lower value 0.998 | locus YER155C, strain BEM2 (second series), stronger effect = lower value 1 | locus YER155C, strain BEM2, stronger effect = lower value 0.993 | locus YER167W, strain BCK2, stronger effect = lower value 1.01 | locus YFR010W, strain ubp6, stronger effect = lower value 1.01 | locus YGL078C, strain dbp3, stronger effect = lower value 0.993 | locus YGL086W, strain mad1, stronger effect = lower value 0.996 | locus YGL167C, strain pmr1, stronger effect = lower value 0.999 | locus YGL173C, strain kem1, stronger effect = lower value 1.01 | locus YGL227W, strain vid30, stronger effect = lower value 0.994 | locus YGL240W, strain doc1, stronger effect = lower value 0.99 | locus YGL248W, strain PDE1, stronger effect = lower value 1 | locus YGL253W, strain hxk2, stronger effect = lower value 0.997 | locus YGR078C, strain PAC10, stronger effect = lower value 0.995 | locus YGR135W, strain pre9, stronger effect = lower value 0.959 | locus YGR229C, strain SMI1, stronger effect = lower value 0.971 | locus YGR252W, strain gcn5, stronger effect = lower value 0.946 | locus YHR013C, strain ard1, stronger effect = lower value 0.983 | locus YHR027C, strain rpn1, stronger effect = lower value 1.02 | locus YHR030C, strain SLT2, stronger effect = lower value 0.996 | locus YHR079C, strain IRE1 (second series), stronger effect = lower value 0.986 | locus YHR079C, strain IRE1, stronger effect = lower value 0.994 | locus YHR094C, strain hxt1, stronger effect = lower value 0.984 | locus YHR129C, strain ARP1, stronger effect = lower value 1.01 | locus YHR142W, strain chs7, stronger effect = lower value 1 | locus YHR200W, strain rpn10, stronger effect = lower value 0.995 | locus YIL066C, strain RNR3, stronger effect = lower value 1.02 | locus YIL073C, strain SPO22, stronger effect = lower value 1.02 | locus YIL125W, strain kgd1, stronger effect = lower value 0.992 | locus YIR030C, strain dcg1, stronger effect = lower value 0.993 | locus YJL092W, strain hpr5, stronger effect = lower value 1.01 | locus YJL095W, strain BCK1 (second series), stronger effect = lower value 1.01 | locus YJL095W, strain BCK1, stronger effect = lower value 1 and 0.986 | locus YJL115W, strain asf1, stronger effect = lower value 0.994 | locus YJL129C, strain trk1, stronger effect = lower value 0.99 | locus YJL134W, strain LCB3, stronger effect = lower value 1 | locus YJL154C, strain vps35, stronger effect = lower value 0.996 | locus YJL164C, strain tpk1, stronger effect = lower value 1 | locus YJL166W, strain qcr8, stronger effect = lower value 1 | locus YJL168C, strain set2, stronger effect = lower value 0.994 | locus YJL187C, strain SWE1 (second series), stronger effect = lower value 1 | locus YJR043C, strain POL32, stronger effect = lower value 1.05 | locus YJR066W, strain TOR1, stronger effect = lower value 0.886 | locus YKL009W, strain mrt4, stronger effect = lower value 0.985 | locus YKL068W, stronger effect = lower value 0.997 | locus YKL085W, strain MDH1 (second series), stronger effect = lower value 0.99 | locus YKL085W, strain MDH1, stronger effect = lower value 0.99 | locus YKL160W, strain elf1, stronger effect = lower value 0.991 | locus YKR001C, strain vps1, stronger effect = lower value 0.978 | locus YKR026C, strain gcn3, stronger effect = lower value 0.995 | locus YKR091W, strain srl3, stronger effect = lower value 0.998 | locus YLL001W, strain dnm1, stronger effect = lower value 0.993 | locus YLL026W, stronger effect = lower value 0.989 | locus YLL041C, strain sdh2, stronger effect = lower value 0.989 | locus YLR027C, strain aat2, stronger effect = lower value 1.01 | locus YLR039C, strain RIC1, stronger effect = lower value 1.05 | locus YLR058C, strain SHM2, stronger effect = lower value 1 | locus YLR102C, strain apc9, stronger effect = lower value 0.99 | locus YLR113W, strain HOG1, stronger effect = lower value 1.04 | locus YLR221C, strain rsa3, stronger effect = lower value 1 | locus YLR258W, strain gsy2, stronger effect = lower value 1.01 | locus YLR262C, strain YPT6 (second series), stronger effect = lower value 1.01 | locus YLR262C, strain YPT6, stronger effect = lower value 1.03 | locus YLR268W, strain sec22, stronger effect = lower value 0.988 | locus YLR320W, strain mms22, stronger effect = lower value 0.992 | locus YLR342W, strain FKS1, stronger effect = lower value 0.994 | locus YLR357W, strain rsc2, stronger effect = lower value 0.984 | locus YLR370C, strain arc18, stronger effect = lower value 0.998 | locus YLR371W, strain rom2, stronger effect = lower value 1 | locus YLR384C, strain iki3, stronger effect = lower value 0.978 | locus YLR418C, strain cdc73, stronger effect = lower value 0.948 | locus YML016C, strain PPZ1, stronger effect = lower value 1.01 | locus YML032C, strain rad52, stronger effect = lower value 0.984 | locus YML120C, strain ndi1, stronger effect = lower value 1 | locus YML124C, strain tub3, stronger effect = lower value 0.985 | locus YMR058W, strain fet3, stronger effect = lower value 1.01 | locus YMR078C, strain ctf18, stronger effect = lower value 0.996 | locus YMR125W, strain sto1, stronger effect = lower value 1.02 | locus YMR129W, stronger effect = lower value 0.989 | locus YMR205C, strain PFK2, stronger effect = lower value 0.995 | locus YMR223W, strain ubp8, stronger effect = lower value 0.99 | locus YMR231W, strain pep5, stronger effect = lower value 1 | locus YMR263W, strain SAP30, stronger effect = lower value 0.998 | locus YMR307W, strain GAS1, stronger effect = lower value 1.08 | locus YNL067W, strain RPL9B, stronger effect = lower value 0.989 | locus YNL071W, strain lat1, stronger effect = lower value 1.01 | locus YNL153C, strain GIM3, stronger effect = lower value 1.01 | locus YNL183C, strain NPR1, stronger effect = lower value 0.935 | locus YNL209W, strain ssb2, stronger effect = lower value 0.994 | locus YNL233W, strain BNI4, stronger effect = lower value 0.991 | locus YNL248C, strain rpa49, stronger effect = lower value 0.975 | locus YNL250W, strain rad50, stronger effect = lower value 0.989 | locus YNL271C, strain bni1, stronger effect = lower value 1 | locus YNL298W, strain CLA4, stronger effect = lower value 0.985 | locus YNL307C, strain MCK1, stronger effect = lower value 0.98 | locus YNL322C, strain KRE1 (second series), stronger effect = lower value 0.971 | locus YNL322C, strain KRE1, stronger effect = lower value 1.01 | locus YNR049C, strain mso1, stronger effect = lower value 0.993 | locus YNR052C, strain pop2, stronger effect = lower value 0.991 | locus YOL012C, strain htz1 0.837 | locus YOL147C, strain pex11, stronger effect = lower value 0.983 | locus YOR001W, strain rrp6, stronger effect = lower value 1.01 | locus YOR061W, strain CKA2, stronger effect = lower value 1 | locus YOR069W, strain VPS5, stronger effect = lower value 1 | locus YOR070C, strain gyp1, stronger effect = lower value 0.993 | locus YOR080W, strain dia2, stronger effect = lower value 0.99 | locus YOR083W, strain WHI5, stronger effect = lower value 0.988 | locus YOR106W, strain vam3, stronger effect = lower value 1 | locus YOR136W, strain idh2, stronger effect = lower value 0.989 | locus YOR144C, strain elg1, stronger effect = lower value 0.991 | locus YOR184W, strain ser1, stronger effect = lower value 0.992 | locus YOR231W, strain MKK1, stronger effect = lower value 0.958 | locus YOR265W, strain rbl2, stronger effect = lower value 1.02 | locus YOR270C, strain vph1, stronger effect = lower value 0.965 | locus YOR290C, strain snf2, stronger effect = lower value 0.993 | locus YOR316C, strain cot1, stronger effect = lower value 0.989 | locus YPL051W, strain arl3, stronger effect = lower value 0.974 | locus YPL078C, strain atp4, stronger effect = lower value 0.988 | locus YPL106C, strain sse1, stronger effect = lower value 0.996 | locus YPL240C, strain hsp82, stronger effect = lower value 1 | locus YPL241C, strain CIN2, stronger effect = lower value 1 | locus YPL256C, strain CLN2, stronger effect = lower value 0.991 | locus YPR119W, strain clb2, stronger effect = lower value 0.994 | locus YPR141C, strain kar3, stronger effect = lower value 0.987 | locus YPR163C, strain tif3, stronger effect = lower value 0.98 | locus YPR167C, strain met16, stronger effect = lower value 0.979 | strain wtn01, stronger effect = lower value 0.995
